Shown are actives, neighbours in structure and some others; about 9% of the full set was active somewhere.
LMNA splice mod – changes lamin A minigene splicing in HeLa cells; HeLa LMNA splicing GFP/RFP minigene ratio, 48 h; Potency, µM (top dose mostly 46.1 µM), without a hit: at the top dose ratio change, negative = inhibition, hits mostly inhibitors; 200,000 tested, 0.01% active; AID 1487; active = well fitted inhibition curve with a large enough effect in the signal ratio, with a control signal flat, not every such curve was filed as active; inconclusive = small, poorly fitted or top-dose-only effect, or effect the other way, or a change in a side signal; the % refers to the signal ratio; also: % is scaled to controls: 0 for no effect and ±100 for the full control effect
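S3 HeLa stable clones carrying a lamin A-EGFP splicing minigene plus DsRed2 were seeded at 600 cells/well in Opti-MEM with 2% FBS, pin-dosed and incubated 48 h at 37°C. Acumen cytometry (488 nm) gave the GFP/RFP total-intensity ratio.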
ALDH1A1 inh – inhibitors of human aldehyde dehydrogenase 1A1. P00352. Purified ALDH1A1, NADH fluorescence, propionaldehyde substrate. Potency, µM (top dose mostly 75.3 µM), for inactives: top-dose activity, negative = inhibition, usual class: inhibitors. 220,000 tested, 7.3% active. AID 1030; active = well fitted inhibition curve with a large enough effect, not every such curve was filed as active; inconclusive = small, poorly fitted or top-dose-only effect, or another doubt; inactive = no such curve, though single readings can be large or run the other way;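 also: plate controls were no enzyme wells and a reference inhibitor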
Target sequence (P00352 whole entry, looked up): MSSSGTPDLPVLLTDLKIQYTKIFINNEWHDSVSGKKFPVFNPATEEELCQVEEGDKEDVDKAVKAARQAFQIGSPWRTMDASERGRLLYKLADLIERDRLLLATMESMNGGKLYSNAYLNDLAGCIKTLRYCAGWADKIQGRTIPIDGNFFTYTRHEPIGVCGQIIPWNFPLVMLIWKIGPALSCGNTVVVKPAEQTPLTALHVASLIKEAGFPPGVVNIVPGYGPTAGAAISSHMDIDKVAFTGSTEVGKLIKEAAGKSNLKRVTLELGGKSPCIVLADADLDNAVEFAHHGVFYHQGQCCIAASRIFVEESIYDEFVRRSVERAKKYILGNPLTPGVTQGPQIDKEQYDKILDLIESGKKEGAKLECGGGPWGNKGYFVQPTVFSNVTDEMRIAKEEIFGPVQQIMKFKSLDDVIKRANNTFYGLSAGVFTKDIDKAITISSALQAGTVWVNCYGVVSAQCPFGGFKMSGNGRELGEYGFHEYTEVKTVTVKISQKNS
HTT cytoprotect – protects HTT-Q103 PC12 cells, measured by ATP; 230,000 tested, 0.14% active; PC12 HTT-Q103 induced, cytoprotection, ATP luminescence, 40 h; AID 1471; Potency, µM (doses to about 56.4 µM), for inactives: cytoprotection (ATP increase), usual class: activators; also: % of control where 0% means no effect; nearly all actives have a fitted effect of over 45% in size
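ATP quantification (ATPlite) reports survival of PC12 cells in which tebufenozide, 100 nM final, switches on Htt exon 1 with 103 glutamines linked to GFP; compounds are titrated.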
HPGD block – HPGD (human) dehydrogenase inhibition | Potency, µM, for inactives: at the highest dose activity change, negative = inhibition, usual class: inhibitors | purified HPGD, NADH fluorescence kinetic, PGE2 substrate | 150,000 tested, 4.3% active | P15428 | AID 894; active = well fitted inhibition curve with a large enough effect, not every such curve was filed as active; inconclusive = small, poorly fitted or top-dose-only effect, or another doubt; inactive = no such curve, though single readings can be large or run the other way; also: % is scaled to controls: 0 for no effect and ±100 for the full control effect
Target sequence (P15428 whole entry, looked up): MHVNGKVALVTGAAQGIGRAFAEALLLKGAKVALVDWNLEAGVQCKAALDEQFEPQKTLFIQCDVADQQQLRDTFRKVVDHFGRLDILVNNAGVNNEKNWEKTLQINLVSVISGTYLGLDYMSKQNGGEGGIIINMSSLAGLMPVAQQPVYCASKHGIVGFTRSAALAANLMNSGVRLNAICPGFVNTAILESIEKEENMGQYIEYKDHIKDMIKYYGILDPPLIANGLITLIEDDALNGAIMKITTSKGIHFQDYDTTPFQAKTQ
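NADH formation kinetics: reaction with 30 uM PGE2 and 1 mM NAD+ (final), 20 nM enzyme, Tris-HCl pH 8 with Tween 20, after 15 min compound preincubation at room temperature. Fluorescence change, last versus first of five reads.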
HTT aggregate – inhibitors of mutant huntingtin aggregate formation in PC12 cells | 220,000 tested, 1.1% active | Potency, µM (doses to about 46.1 µM), without a hit: at the top dose activity change, negative = inhibition, usual class: inhibitors | PC12 HttQ103-GFP aggregates, Acumen cytometry, 40 h; also: % is scaled to controls: 0 for no effect and ±100 for the full control effect; nearly all actives have a fitted effect of over 60% in size
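Multiplexed with ATP-based cell death, this channel scores GFP aggregates in PC12 cells expressing inducible HTTex1-Q103-GFP. Induction used 100 nM tebufenozide; compounds were tested in concentration series.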
Luc counter – counter-screen: inhibitors of Kinase-Glo firefly luciferase | Q27757 | Kinase-Glo luciferase, ATP luminescence, 8 min | Potency, µM (doses to about 38.3 µM), without a hit: at the top dose activity change, negative = inhibition, most hits filed as inhibitors | 200,000 tested, 0.28% active | AID 1379; also: % is scaled to controls: 0 for no effect and ±100 for the full control effect; nearly all actives have a fitted effect of over 60% in size
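Compounds were added to a substrate mix at pH 7.2 (50 mM imidazole, 10 uM ATP, within the enzyme's linear range), followed by Kinase-Glo detection reagent; luminescence was measured after 8 minutes at ambient temperature.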
* marks the source's active call; other numbers are inactive results; ? = inconclusive; . = no result shown; [ ] = another dose, or the depositor's remark. Unless noted, calls follow the shape of the dose curve; as a rule, active = well fitted curve in the direction sought with a large enough effect; inconclusive = small, poorly fitted or top-dose-only effect, or another doubt; inactive = no such curve, though single readings can be large; an effect the other way counts as inactive or inconclusive. Potency is read from the fitted curve at half-maximal effect.

SMILES	LMNA splice mod	ALDH1A1 inh	HTT cytoprotect	HPGD block	HTT aggregate	Luc counter
COc1ccc(C(=O)CCN(C)C)c2ccccc12	.	0.028µM*	-10%[10 µM]	-29%	.	-5%[7.66 µM]
CCNC(=S)/N=C(/Nc1ccccc1)Nc1nc(C)cc(C)n1	.	.	4%[10 µM]	.	13%[9.22 µM]	.
CC(=O)Nc1ccc(S(=O)(=O)N2C3CCCC2CC(NC(=O)C2CCCCC2)C3)cc1 (configuration not stated)	3%	5%	6%[10 µM]	-4%	-4%	3%
CCOC(=O)c1[nH]c2cc3c(cc2c1NC(=O)CN1CCCCC1C)OCO3 (configuration not stated)	5%	?	-13%	?	-16%	-2%
COc1ccc2[nH]c(C)c(CCN3C(=O)C4C5C=CC(C5)C4C3=O)c2c1 (configuration not stated)	17%	13µM*	-9%	2%	-10%	-1%
CCN(c1ccccc1)S(=O)(=O)c1ccc(C(=O)Nc2nnc(CSC)o2)cc1	-25%[46 µM]	0%	-109%	.	?	-2%
Cc1ccc(C(=O)CSc2nnc3ccc4ccccc4n23)cc1	6%[46 µM]	.	.	.	.	.
CCNc1c(NC(C)=O)c(=O)oc2ccccc12	-2%	0%	.	-15%	-10%	0%
O=C(CN1CCN(Cc2ccccc2F)C1=O)NCc1ccco1	11%	0%	10%	-11%	0.13µM*	0%
O=C(CC1CCCCC1)NCC1CCCO1 (configuration not stated)	2%	-3%	-11%	14µM*	-3%	1%
Cc1[nH][nH]c(=O)c1C(c1ccc(-c2ccc(Cl)c(Cl)c2)o1)c1c(C)[nH][nH]c1=O	-10%	10µM*	-46%	?	-18%	-3%
C=CCN1C(=O)c2ccccc2Sc2ccc(C(=O)N3CCN(C)CC3)cc21	12%	?	-7%	-14%	-6%	-3%
CC1=C(C(=O)Nc2ccccc2)C2(CCCCC2)C(C#N)=C(S)N1	-3%	20µM*	2%[10 µM]	25µM*	9%	-2%
O=C(CSc1nnc2ncccn12)N1CCCCCC1	-2%	-15%	-14%	?	0.56µM*	-1%
O=C(O)CSCC(=O)c1ccccc1	6%	14µM*	-10%	-24%	5%	4%
CN(CCc1ccccn1)C(=O)c1nn2c(C(F)(F)F)cc(-c3ccco3)nc2c1Cl	29%	25µM*	-3%[10 µM]	-19%	-13%	2%
Cc1n[nH]c(=S)n1/N=C/c1ccc(-c2ccccc2[N+](=O)[O-])o1	-17%	14µM*	-27%	14µM*	-28%	-3%
CC1(C)C(=O)C=C[C@]2(C)C1CC(=O)[C@]1(C)C2CC[C@@]2(C)C(c3ccoc3)OC(=O)C3O[C@@]321 (some centres not stated)	.	-10%	-149%	-5%	.	0%
CCc1ccc(C(=O)NNC(=S)Nc2ccc(S(N)(=O)=O)cc2)s1	.	?	-8%	.	14%	.
O=C(CN1C(=O)COc2ccccc21)N(Cc1ccccc1)Cc1ccccn1	3%	?	-2%[10 µM]	-12%	12%[9.22 µM]	0%
COc1cccc(CNC(=O)C(=O)NCC2CCCO2)c1 (configuration not stated)	-6%	-10%	11%[10 µM]	-4%	3%	0%
C#CCOc1ccc(Br)cc1/C=N/O	18%	0%	-3%	14µM*	-7%	-1%
N#CC1=C2SCN(Cc3ccco3)CN2C(=O)CC1c1ccccc1F (configuration not stated)	3%	10µM*	14%	18µM*	5%	-2%
Cc1cc(C)cc(NC(=O)CSc2nnc(-c3ccccc3Br)o2)c1	?	-7%	-23%	-19%	4%	2%
CSC1=C(C#N)C2(CCCCC2)C(C(=O)Nc2ccccc2)=C(C)N1	.	.	-4%	.	.	.
SMILES	LMNA splice mod	ALDH1A1 inh	HTT cytoprotect	HPGD block	HTT aggregate	Luc counter
Cc1ccc(-c2ccccc2)n1-c1cccc(C(=O)O)c1	.	?	-6%[10 µM]	.	0%[9.22 µM]	.
Cc1ccc(-c2nc(P(=O)(c3ccccc3)c3ccccc3)c(N3CCOCC3)o2)cc1	?	?	.	-24%	10%	-1%
COc1ccc(/C=N/n2c(N)c(S(=O)(=O)c3cccs3)c3nc4ccccc4nc32)cc1OC	-2%	?	?	?	0%	19%
CCCc1nc2ccccc2c(C(=O)OCC(=O)NCc2ccco2)c1CC	-11%	4%	2%	-19%	-4%[9.22 µM]	1%
C=CCSc1n[nH]c(-c2ccc(OCCC)cc2)n1	-2%	-4%	-7%[0.074 µM]	?	-29%	-3%
CCC1=C2CC[C@H]3C(=O)N(C)C(=O)[C@H]3[C@H]2[C@@]2(C)C(=O)N(CC(=O)OC)C(=O)N2C1=O	.	-5%	-29%	-12%	.	-1%
CCOC(=O)c1cc(-c2ccccc2)sc1N	-5%	11µM*	-26%[10 µM]	11µM*	-19%	0%
CCOC(=O)c1cc(-c2ccc(OC)cc2)n(CCC(=O)NCCN2CCC(C)CC2)c1C	.	4%	-52%	.	-1%	-2%
Cc1cnc(C(=O)Nc2ccc(F)cc2)cn1	1%	32µM*	0%	-23%	-4%	?
COC(=O)c1ccc(CN2CCN(CC=C(C)C)C(CCO)C2)cc1 (configuration not stated)	20%[46 µM]	20µM*	32%[10 µM]	.	-5%[9.22 µM]	1%
CCOC(=O)CNC(=O)CSc1nnc(SCC(=O)NCC(=O)OCC)s1	4%	0.25µM*	-12%	?	9%	-5%
O=C(NC(Cc1ccccc1)c1nc2ccccc2[nH]1)c1ccc(Cl)c([N+](=O)[O-])c1 (configuration not stated)	-8%	1%	-10%[10 µM]	.	7.9µM*	.
N#C/C(=C\c1ccncc1)c1nc2ccccc2c(=O)[nH]1	?	7.9µM*	-15%	.	24%	-1%
O=C(OCc1ccc(Cl)cc1)c1ccccc1C(=O)c1ccccc1	17%	?	8%	-18%	-6%	-2%
CNc1ccc(/C=C2\COc3ccccc3C2=O)cc1[N+](=O)[O-]	13%	14%	2%	1.6µM*	8%	-3%
CCOc1ccc(Br)cc1S(=O)(=O)Nc1ccc(Cl)c(S(=O)(=O)N(C)C)c1	?	0.35µM*	23%[10 µM]	.	?	.
O=C1/C(=C/c2cccnc2)SC(=S)N1CC1CCCO1 (configuration not stated)	-11%[46 µM]	5µM*	2%[10 µM]	.	13%	1%
CCc1cccc(OCCN2CCCC2)c1	2%	22µM*	10%[10 µM]	-6%	15%	-2%
Cc1nn(-c2ccc3ccccc3c2)c(=O)c2ccccc12	21%[9.22 µM]	20µM*	-22%[10 µM]	.	-17%[9.22 µM]	-9%

Compound activity from PubChem BioAssay.
